Results taken from PubChem BioAssay AID422 (Emory University Molecular Libraries Screening Center, 2006).
Values joined by “and” are separate entries in the source; they are usually repeats but may differ in a detail not shown here. Equal entries are not always repeated. Out of some 160,000 compounds screened, about 310 (0.19%) were called active. Rule as the data show it: active = inhibition above about 30%; inactive = the rest. The entries come from a sample that favours actives as a whole. The source holds several records for some structures; these can differ, active in one and inactive in another.

Each compound was assayed against 14-3-3 protein gamma (Homo sapiens) (UniProt P61981) (assay: 14-3-3 gamma/Raf peptide interaction modulators – biochemical, fluorescence polarization, primary screen (AID 422;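 also: 0% = protein plus tracer without compound and 100% = blank with tracer alone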)). Conditions: FP, 14-3-3gamma / TMR-pS259-Raf peptide binding; at 40 µM; stronger effect = higher value.
14-3-3 protein gamma (Homo sapiens), sequence (P61981 whole entry, looked up): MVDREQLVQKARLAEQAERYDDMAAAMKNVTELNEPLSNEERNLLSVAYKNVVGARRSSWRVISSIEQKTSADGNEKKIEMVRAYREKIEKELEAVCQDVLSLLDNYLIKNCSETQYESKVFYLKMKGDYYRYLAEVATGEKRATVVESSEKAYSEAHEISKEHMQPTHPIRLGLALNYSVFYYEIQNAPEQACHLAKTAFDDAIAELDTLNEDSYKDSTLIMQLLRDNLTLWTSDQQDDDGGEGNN

Row | Structure (SMILES) | inhibition
1 | CC1CCN(CCCNC(=O)C2CC(=O)N(C3CCCCCCC3)C2)CC1 (configuration not stated) | 3.07% (inactive)
2 | Cc1ccc2nc(-c3cc(NC(=O)c4cc(Cl)ccc4[N+](=O)[O-])ccc3Cl)oc2c1 | -15.8% (inactive)
3 | CCOc1ccc(S(=O)(=O)N2CCC(C)CC2)c2ccccc12 | -10.1% (inactive)
4 | O=C(CC1Sc2ccccc2NC1=O)NCCCSC1CCCCC1 (configuration not stated) | 5.8% (inactive)
5 | Cc1c(-c2nc3ccccc3c(=O)[nH]2)sc2nc(-c3ccccc3)nc(N)c12 | -34.5% (inactive)
6 | COc1ccc(-n2ncc3c(N4CCc5ccccc54)ncnc32)cc1 | -7.74% (inactive)
7 | CCN1C(=O)c2cccc3c(S(=O)(=O)NC4CC(C)(C)NC(C)(C)C4)ccc1c23 | -11.1% (inactive)
8 | CN(C(N)=O)C1CCS(=O)(=O)C1 (configuration not stated) | 2.31% (inactive)
9 | CC(=O)CCC=C(C)CCC=C(C)C | -6.82% (inactive)
10 | CCc1sc(-c2cc3cccc(OC)c3oc2=O)nc1-c1ccc(C)cc1 | -56.6% (inactive)
11 | CCCCNC(=O)c1c[nH]c2ccc(S(=O)(=O)Nc3cccc(OC)c3)cc2c1=O | -22.6% (inactive)
12 | CCCOc1ccccc1C1NC(=O)NC(C)=C1C(=O)OCC1CCCO1 (configuration not stated) | 3.08% (inactive)
13 | C(=N\n1cnnc1)/c1cccnc1 | -6.33% (inactive)
14 | CCCCCc1ccc(S(=O)(=O)Nc2cnc3ccccc3c2)cc1 | 0.52% (inactive)
15 | COc1ccc(NC(=O)Nc2cccc3cccnc23)cc1 | -2.7% (inactive)
16 | Cc1ccccc1N=Cc1cccc([N+](=O)[O-])c1O | 5.41% (inactive)
17 | O=C(CCS(=O)(=O)c1nc(-c2cccs2)cc(C(F)(F)F)n1)Nc1cc(Cl)ccc1O | -33.5% (inactive)
18 | CSc1ccc(-c2nc3ccc(Cl)cn3c2Nc2ccc3c(c2)OCO3)cc1 | -19% (inactive)
19 | CCc1ccccc1NC(=O)c1cc2cc3ccc(OC)cc3nc2o1 | 17.8% (inactive)
20 | O=C(NCc1ccco1)c1ccc2c(=O)n(Cc3ccc(Cl)cc3)c(=S)[nH]c2c1 | -14.3% (inactive)
21 | COc1ccc(C2Nc3ccccc3NC3=C2C(=O)CC(c2cccc([N+](=O)[O-])c2)C3)cc1 (configuration not stated) | 0.48% (inactive)
22 | Cc1ccc2c(c1)-c1cccc3cccc(c13)C2=O | 3.94% (inactive)
23 | O=C(Cn1cnc([N+](=O)[O-])c1)C1CC1 | 7.38% (inactive)

Row | Structure (SMILES) | inhibition
24 | COC(=O)c1ccc2c(c1N)C(=O)c1ccccc1C2=O | -200% (inactive)
25 | O=S(=O)(Nc1ccccn1)c1ccccc1 | -1.79% (inactive)
26 | COc1cc2ccccc2cc1C(=O)Nc1nc(-c2c(OC)ccc3ccccc23)cs1 | -0.5% (inactive)
27 | O=C(NCCCN1CCCC1)c1ccc(N2CCCC2=O)cc1 | 2.82% (inactive)
28 | O=C(O)c1ccccc1C(=O)Nc1cccc2cccnc12 | 52.6% (active)
29 | CCOC(=O)C1CCN(S(=O)(=O)c2ccc(I)cc2)CC1 | -2.44% (inactive)
30 | O=C(CN1CCCN(S(=O)(=O)c2ccc(Br)cc2)CC1)Nc1ccccc1F | -7.48% (inactive)
31 | COc1ccc(NC(=O)CSc2nc3nc(C)cc(C)n3n2)c(OC)c1 | -15.5% (inactive)
32 | O=C(Nc1cccc2c1C(=O)c1ccccc1C2=O)c1ccccc1Br | -33.2% (inactive)
33 | CN(C)/C=C1/C(=O)Nc2ccccc21 | -2.07% (inactive)
34 | Cc1ccc(NC(=O)c2cccc(Oc3ccc(C#N)cc3)c2)cc1 | -12% (inactive)
35 | Cc1sc(NC(=O)c2cc(=O)c3ccccc3o2)nc1-c1ccccc1 | 0.55% (inactive)
36 | COc1ccc(CCNC(=O)c2cc(Cl)ccc2OC)cc1 | -6.62% (inactive)
37 | COc1cc(OC)c(C2C(C(=O)O)c3cc(OC)c(OC)cc3C(=O)N2C)cc1OC (configuration not stated) | 4.71% (inactive)
38 | CCC(C)(C(=O)NC1CCCCC1)N(C(=O)CC1NC(=O)NC1=O)c1ccccc1 (configuration not stated) | -2.16% (inactive)
39 | O=C1c2cccc3cccc(c23)C(=O)N1c1cccc(O)c1 | -4.23% (inactive)
40 | CC1=C(C(=O)OCCc2ccccc2)C(c2cccc([N+](=O)[O-])c2)NC(=O)N1 (configuration not stated) | -4.75% (inactive)
41 | COc1ccc(CSc2n[nH]c(C)n2)cc1Cl | -0.37% (inactive)
42 | CCCCCn1c(=O)[nH]c2cc(C(=O)NC(C)C)ccc2c1=O | -3.1% (inactive)
43 | COc1cc(NS(=O)(=O)c2ccc3c(c2)CCN3C(C)=O)cc(OC)c1 | 0.2% (inactive)
44 | O=C(OCC(=O)N1CCCC1)c1ccco1 | -8.04% (inactive)
45 | O=C(Nc1cccc2cccnc12)c1cccc(N2C(=O)CCC2=O)c1 | 2.56% (inactive)
46 | CN1CCc2c(n(-c3ccccc3)c3ccccc23)C1=O | -14.8% (inactive)

Row | Structure (SMILES) | inhibition
47 | COc1ncnc2c1N=C1CC(C)(C)CC(N)=C1S2 | 56.3% (active)
48 | COc1ccc(C2=NN(c3ccccc3)C(c3ccc(F)cc3)C2)cc1 (configuration not stated) | -10.6% (inactive)
49 | CN1C(=O)NC(c2cccc(Cl)c2)C2=C1CCCC2=O (configuration not stated) | 2.47% (inactive)
50 | CC(=O)Oc1ccccc1C(=O)NCCc1ccccc1 | 3.04% (inactive)
51 | CSc1cccc(NC(=O)C2c3ccccc3C(=O)N3CCc4ccccc4C23)c1 (configuration not stated) | -1.47% (inactive)
52 | CC1CCN(S(=O)(=O)c2ccc3ncn(CC(=O)N4CCN(Cc5ccccc5)CC4)c(=O)c3c2)CC1 | 1.95% (inactive)
53 | COc1ccc(CN2C(=O)CCC2(C)C(=O)NC2CCCCCC2)c(OC)c1 (configuration not stated) | -7.62% (inactive)
54 | CCOc1ccc(C2Nc3ccccc3-c3nnc(SC)nc3O2)cc1C (configuration not stated) | -68.8% (inactive)
55 | CC1CN(C)C(C)CC1OC(=O)c1ccco1 (configuration not stated) | 34.5% (active)
56 | O=C(Cc1ccc(Cl)cc1)Nc1cccc(-c2nc3ccccc3o2)c1 | -129% (inactive)
57 | CCN(CC)c1ccc2cc(C(=O)O)c(=O)oc2c1 | -6.88% (inactive)
58 | O=c1c2ccc(-c3ncc(-c4ccccc4)o3)c3cccc(c32)c2nc3cccc4cccc(c43)n12 | -3.12% (inactive)
59 | Nc1ccc2c3c(cccc13)C(=O)NC2=O | 14.8% (inactive)
60 | COC(=O)C1=CN(C)C=C(C(=O)OC)C1c1cc(OC)ccc1OC | 1.92% (inactive)
61 | O=C(NC1CCCCNC1=O)c1ccc(N2CC3CC(C2)c2cccc(=O)n2C3)c(NC(=O)c2ccccc2Br)c1 (configuration not stated) | -4.63% (inactive)
62 | COc1ccc(C2C=C(c3ccc(OC(F)F)cc3)Nc3ncnn32)cc1 (configuration not stated) | 4.5% (inactive)
63 | CCOC(=O)c1sc2ncnc(N3CCCC(C(=O)OCC)C3)c2c1C (configuration not stated) | -2.94% (inactive)
64 | CCOC(=O)c1ccc(N2C(=O)C3CCCCC3C2=O)cc1 (configuration not stated) | -3.67% (inactive)
65 | COc1ccc(CNCC2OCCc3ccccc32)cc1OC (configuration not stated) | -5.29% (inactive)
66 | O=C(Nc1c2c(nn1-c1ccc(F)cc1)CSC2)c1cccc(F)c1 | -4.31% (inactive)
67 | Cc1ccccc1N1C(=O)C2C3C=CC(C4CC34)C2C1=O (configuration not stated) | 8.35% (inactive)
68 | O=C(Nc1cccc(-c2nc3ccccc3s2)c1)c1cccnc1Cl | -17.9% (inactive)
69 | O=C(CSc1nc2ccccc2[nH]1)c1cccs1 | -10.8% (inactive) and -0.41% (inactive)

Row | Structure (SMILES) | inhibition
70 | O=c1cc(-c2ccccc2)nc(SCCOc2ccc(Cl)cc2)[nH]1 | -2.33% (inactive)
71 | Cc1cc(OCC(=O)Nc2sc3c(c2C(N)=O)CCCC3)ccc1[N+](=O)[O-] | -9.64% (inactive)
72 | COc1ccc(C2C(C(=O)c3cccs3)=C(O)C(=O)N2CCN(C)C)cc1 (configuration not stated) | 11.4% (inactive)
73 | COc1ccc(-c2nc(CS(=O)CC(=O)NCc3cccnc3)c(C)o2)cc1OC (configuration not stated) | -5.12% (inactive)
74 | O=C(c1ccco1)N1CCN(c2ccc([N+](=O)[O-])c(NCc3cccnc3)c2)CC1 | 46.1% (active)
75 | CN(CCC#N)C(=O)CN1C(=O)COc2ccc(C(C)(C)C)cc21 | 2.44% (inactive)
76 | C=CCSc1nc2ccccc2[nH]1 | 50.5% (active) and -1.38% (inactive)
77 | CC(C)CCOC(=O)c1c2c(n3ccccc13)C(=O)c1ccccc1C2=O | 34.6% (active)
78 | COc1ccc(N2C(=O)CCC(C(=O)Nc3ccc(Br)cc3C)C2c2ccc(OC)c(OC)c2)cc1 (configuration not stated) | -9.11% (inactive)
79 | COc1cc2ccccc2cc1C(=O)NCCc1ccccc1 | 76% (active)
80 | O=C1Nc2ccccc2C1=Nc1ccc(O)cc1 | 87.3% (active)
81 | CC1CC(C)CN(C(=O)c2cc3c(=O)oc4ccccc4c3s2)C1 (configuration not stated) | -6.3% (inactive)
82 | CCC(C)Nc1ncnc2c1cnn2-c1cccc(C)c1 (configuration not stated) | 2.9% (inactive)
83 | CSc1nnc2c(n1)OC(c1ccccc1Cl)Nc1ccccc1-2 (configuration not stated) | 31.9% (active)
84 | COc1ccc(-c2nc(CS(=O)CC(=O)N3CCc4ccccc4C3)c(C)o2)cc1 (configuration not stated) | -4.26% (inactive)
85 | CSc1nc(OCC(=O)c2ccccc2)c2c3c(sc2n1)CCCC3 | 4.08% (inactive)
86 | Cc1ccc(/C(O)=C2\C(=O)C(=O)N(CCC(=O)O)C2c2ccc(Br)cc2)cc1 (configuration not stated) | -1.96% (inactive)
87 | COCCn1c(=S)[nH]c2cc(C(=O)N3CCN(C(=O)c4ccco4)CC3)ccc2c1=O | 2.47% (inactive)
88 | O=[N+]([O-])c1ccc(N2CCN(S(=O)(=O)c3ccc4ccccc4c3)CC2)cc1NCc1ccco1 | -5.05% (inactive)
89 | O=C(NCCc1ccccc1)C1Cc2ccccc2CN1S(=O)(=O)c1cccs1 (configuration not stated) | -6.94% (inactive)
90 | CC1CC(C)CN(CCCNC(=O)C2c3ccccc3C(=O)N(C)C2c2cccs2)C1 (configuration not stated) | 4.52% (inactive)
91 | Cc1ccccc1CN1CCN(CC(=O)NCc2ccccn2)C1=O | 45.7% (active) and 3.37% (inactive)
92 | Clc1ccc2nc(-c3ccsc3)c(NC3CCCCC3)n2c1 | 1.17% (inactive)
